The source of these data is PubChem BioAssay AID1457 (National Center for Advancing Translational Sciences (NCATS), 2008).

Hit rate of the full screen: of about 210,000 compounds, about 730 (0.35%) were called active. Another 1% or so got no clear call; they are omitted. The call rests on the fitted dose curve; in most records, active means well fitted inhibition curve with a large enough effect; inconclusive means small, poorly fitted or top-dose-only effect; inactive means no such curve, though single readings can be large or run the other way. The full list was thinned out, with actives kept by preference.
Potency means the concentration at half of the fitted maximal effect.

The test can be described thus: qHTS Assay for Identifying the Cell-Membrane Permeable IMPase Inhibitors: Potentiation with Lithium.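 Further: IP1 builds up when IMPase is blocked and the TR-FRET signal falls; nearly all actives have a fitted effect of over 50% in size.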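 On activity, negative = IMPase inhibition: plate controls were basal vehicle for no effect and high inhibitor control for full effect.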 To be noted: CHO-M1 cells, IP1 TR-FRET (IP-One), carbachol + lithium; series mostly up to 59.4 µM; activity, negative = IMPase inhibition: at the top concentration. The text has this:
NIH Chemical Genomics Center [NCGC]
NIH Molecular Libraries Probe Production centers Network [MLPCN]
Assay Submitter (PI): Wei Zheng
Lithium has been widely used for the treatment of bipolar disorder. But lithium has a narrow therapeutic index and it can cause side effects such as thirst, weight gain, tremor, polyuria and memory problems. Although the mechanism for lithium action in treatment of bipolar disorder is still not fully understood, inhibition of inositol monophosphatase (IMPase) and the subsequent depletion of the inositol pool in living cells have been implicated as the primary therapeutic benefit of lithium therapy. Therefore, a selective IMPase inhibitor with reduced side effects might be a good drug candidate to replace lithium for the treatment of bipolar disorder. Several IMPase inhibitors have been discovered previously. However, they are not suitable for therapeutic use because of their poor cell membrane penetrability or oral bioavailability; the development of new cell-permeable IMPase inhibitors is needed.
IMPase catalyzes the hydrolysis of inositol-1-phosphate (IP1) to release free inositol. Binding of an agonist to a Gq coupled GPCR results in the activation of PLC, which hydrolyzes the PIP2 to form inositol-1,4,5-trisphosphate (IP3) and diacyl glycerol (DAG). While DAG activates protein kinase C (PKC), IP3 triggers the elevation of intracellular free Ca2+. The IP3 is very rapidly inactivated by hydrolysis to IP2, IP1 and then inositol by a series of enzymes including IMPase. Free inositols are used for synthesis of PI and thus start another inositol cycle.
To identify new cell-permeable IMPase inhibitors, we developed a cell-based IMPase assay in which the cytosolic IP1 is measured by a time-resolved fluorescence resonance energy transfer (TR-FRET) assay. In this assay, an IP1 specific antibody is used to detect the labeled IP1 tracer. When the cell lysate contains the elevated IP1 due to the inhibition of IMPase, the TR-FRET between the labeled antibody and IP1 tracer is disrupted resulting in a reduction in the total signal. Since the TR-FRET is used, this cell-based assay is a homogenous assay without cell wash and medium change that is suitable for assay miniaturization and HTS. In this particular assay, a small amount of lithium is added to potentiate the response of weak activators.
NCGC Assay Protocol Summary:
A Chinese hamster ovary (CHO) cell line stably expressing the M1 receptor (CHO-M1) was obtained from ATCC and maintained in F-12 Kaighn's media (Invitrogen, Carlsbad, CA) supplemented with 10 % FBS, 100 units/ml penicillin, 100 ug/ml streptomycin and 250 ug/ml geneticin at 37C, 5% CO2 in a humidified atmosphere. Before the assay, aliquots of cells were frozen and stored at -135C. The assay was performed in 1536-well format. Data are reported for both the ratio of the two emission wavelengths, and also for the component 'donor' channel, Em2=620. […] AC50 values were determined from concentration-response data modeled with the standard Hill equation.
(1) Frozen CHO-M1 cells were thaw, washed once with fresh media and resuspended in F12K media containing 10% FBS, 100 units/ml penicillin and 100 ug/ml streptomycin. Cells were plated at 4ul/well (2000 cells) in white, tissue culture treated 1536-well plates, and then cultured at 37C, 5 % CO2 for 16 to 30 hours.
(2) Add 23 nl/well of compound in DMSO solution. The final titration for each compound was between 0.6 nM and 46 uM.
(4) Incubation at 37C, 5 % CO2 for 30 min.
(5) Add 1 ul/well of d2-conjugated IP1 (d2-IP1) and 1 ul/well of Eu+ cryptate conjugated anti-IP1 antibody (Eu+-Ab) prepared in the cell lysis buffer, both from the IP-One kit (Cisbio, MA).
(6) Incubate at room temperature for 10 minutes.
(7) Detect the assay plate (Ex = 320, Em1 =665 and Em2 620) in a ViewLux plate reader.
For orientation: Quantitative high-throughput screening tests each substance at several concentrations.
Regarding `CN(C)C1C(=O)C(C(N)=O)=C(O)[C@@]2(O)C(=O)C3=C(O)c4c(O)cccc4[C@@](C)(O)C3C[C@@H]12` (stereo not given in full), the Potency is 10 µM (active).
On the same count and under the same terms, the figure for `O=c1oc2ccccc2c(O)c1C(c1ccccc1O)c1c(O)c2ccccc2oc1=O` is 10 µM (active).
Turning to `O=C(O)C(=O)Cc1ccc2c(c1)OCO2`, the “activity, negative = IMPase inhibition” value is 4.01% (inactive).
On the same count and under the same terms, the figure for `CC(=O)c1c(O)c(C)c(O)c(Cc2c(O)c3c(c(C(=O)/C=C\c4ccccc4)c2O)OC(C)(C)C=C3)c1O` is 26.8% (inactive).
Still for that read-out and setting: next, `Clc1ccccc1`: -3.42% (inactive).
`CN(C)[C@@H]1C(=O)C(C(N)=O)=C(O)[C@@]2(O)C(=O)C3=C(O)c4c(O)cccc4[C@@](C)(O)C3CC12` (stereo not given in full): the Potency is 8.91 µM (active).
For the molecule `CC[C@@](O)(C(=O)O)c1cc2n(c(=O)c1CO)Cc1cc3ccccc3nc1-2`, the “activity, negative = IMPase inhibition” value is -9.04% (inactive).
Same read-out and setting: the figure for `O=P(O)(O)C(O)c1ccc2ccccc2c1` (stereo not given) is 31.4% (inactive); for `O=C(CN1CCN(S(=O)(=O)c2ccc3ccccc3c2)CC1)NC(=O)NC1CCCCC1` it is 42.4% [at 38.3 µM] (inactive).
Same read-out and setting: the figure for `c1ccc(N2CC[C@@]3(CCCNC3)C2)nc1` is 15% (inactive); for `c1ccc(Cc2nn3c(Cn4cnc5ccccc54)nnc3s2)cc1` it is 47% [at 38.3 µM] (inactive); for `COc1cc(C(c2c(O)c3ccccc3oc2=O)c2c(C)n(C)n(-c3ccccc3)c2=O)ccc1O` (stereo not given) it is 1.66% (inactive).
On to `CC[N+](C)(CC)CCC[n+]1c(-c2ccccc2)c2cc(N)ccc2c2ccc(N)cc21`, for which the Potency result is “inactive”.
Regarding `CC(C)(c1ccccc1)c1ccc(O)cc1`, the “activity, negative = IMPase inhibition” value was 0.357% (inactive).
In the case of `CCC(=O)CC(c1ccc([N+](=O)[O-])cc1)c1c(O)c2ccccc2oc1=O` (stereo not given), the “activity, negative = IMPase inhibition” value was -1.57% [at 38.3 µM] (inactive).
